In assay [1] the target is Estrogen receptor (Homo sapiens) (UniProt P03372). Put plainly: CCTE_Deisenroth_AIME_384WELL_LUC_Shift: CCTE's 384-well Estrogen Receptor Transactivation Assay with AIME metabolic competence data shift (ERTA luciferase; difference in metabolism positive and negative), Deisenroth Lab (AID 2284041).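 Also: shift is response with S9 minus without S9 so positive means metabolism raised ER signal.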 The method, boiled down:
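Test chemicals (0.002–200 uM, 10-point) were pre-incubated 2 h with alginate microspheres containing phenobarbital/beta-naphthoflavone-induced male Sprague Dawley rat liver S9 or water, then medium was transferred to VM7Luc4E2 cells for 24 h luciferase readout; shift = S9-positive minus S9-negative normalized response.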

Assay [2] in a line: CCTE_Shafer_MEA_dev_active_electrodes_number: CCTE's Neural Network Formation Assay for Number of Active Electrodes, Shafer Lab (AID 2284040; active = hit-call score of the fitted dose curve at least 0.9, where 1 is the maximum;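 also: potency for loss of active electrodes versus DMSO so lower counts are hits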). The method, boiled down:
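Developing rat cortical networks on MEAs, exposed DIV 0–12. Value is the AUC of active-electrode counts (≥5 spikes/min) from days 5, 7, 9, 12, relative to DMSO.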

Assay [3] in a line: CCTE_Shafer_MEA_dev_burst_rate: CCTE's Neural Network Formation Assay for Burst Rate, Shafer Lab (AID 2284042).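 As to AC50: potency for loss of burst rate below DMSO control.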 The method, boiled down:
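Exposure ran continuously over 12 days of network development in rat cortical cultures, with compound refreshed during full media changes on DIV 5 and 9. Single-electrode bursts per recording time, well-mean over active electrodes, trapezoidal AUC across days 5–12, fitted downward relative to DMSO.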

Assay [4] in a line: CCTE_Shafer_MEA_dev_bursting_electrodes_number: CCTE's Neural Network Formation Assay for Number of Bursting Electrodes, Shafer Lab (AID 2284043; active = hit-call score of the fitted dose curve at least 0.9, where 1 is the maximum;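 also: potency is for loss of bursting electrodes relative to DMSO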). The method, boiled down:
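Number of electrodes reaching ≥1 burst every 2 min was recorded at DIV 5, 7, 9 and 12 and collapsed as trapezoidal area under the curve. Cultures were rat cortical neurons on MEA plates, dosed continuously from plating with medium and treatment refreshed on DIV 5 and 9.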

The nature of assay [5]: CCTE_Shafer_MEA_dev_burst_duration_mean: CCTE's Neural Network Formation Assay for Mean Burst Duration, Shafer Lab (AID 2284045).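 As to AC50: curve fitted for loss meaning shorter burst duration than DMSO.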 The method, boiled down: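 Mean single-electrode burst duration (first to last spike), averaged over bursting electrodes per well, then integrated as area-under-curve across recordings at days 5, 7, 9 and 12. Rat cortical cultures on MEAs, compound present from plating, refreshed at feeds.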

The nature of assay [6]: CCTE_Shafer_MEA_dev_interburst_interval_mean: CCTE's Neural Network Formation Assay for Mean Interburst Interval, Shafer Lab (AID 2284046).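 Also: curve fitted for decrease in interburst interval relative to DMSO.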 The method, boiled down: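 Primary rat cortical neurons on PEI-coated 48-well MEA plates (laminin added with cells at plating) (16 electrodes/well), exposed from plating day 0 with renewal at DIV 5 and 9. Mean inter-burst interval averaged over bursting electrodes, AUC across days 5, 7, 9, 12; DMSO baseline.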

Assay [7] can be described thus: CCTE_Shafer_MEA_dev_inter_network_spike_interval_mean: CCTE's Neural Network Formation Assay for Mean Inter-network Spike Interval, Shafer Lab (AID 2284047).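 As to AC50: potency for a decrease in mean inter-network spike interval below DMSO.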 The method, boiled down:
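Mean time between consecutive network-spike peaks, recorded extracellularly (adaptive spike detection) on DIV 5, 7, 9 and 12, summarized as trapezoidal AUC. Rat cortical cultures on MEAs dosed continuously days 0–12, re-dosed at feeds; loss-of-signal fit relative to DMSO.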

Assay [8] can be described thus: CCTE_Shafer_MEA_dev_network_spike_peak: CCTE's Neural Network Formation Assay for Mean Number of Electrodes in Network Spike, Shafer Lab (AID 2284049).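 Also: fitted for loss of signal meaning fewer electrodes in network spikes than DMSO.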 The method, boiled down: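 Rat cortical primary culture, 1.5 x 10^5 cells/well, 48-well MEA (16 electrodes/well). Dosing day 0 through DIV 12, full media/compound exchange DIV 5, 9. AxIS adaptive spike detection; AUC over days 5/7/9/12; loss-of-signal vs DMSO.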

The nature of assay [9]: CCTE_Shafer_MEA_dev_spike_duration_mean: CCTE's Neural Network Formation Assay for Mean Spike Duration, Shafer Lab (AID 2284051).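 As to AC50: potency for a decrease in mean network spike duration versus DMSO.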 The method, boiled down:
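Spontaneous activity was recorded on days 5, 7, 9 and 12 from rat cortical cultures grown on microelectrode arrays and dosed continuously from day 0, with media and compound renewed after the DIV 5 and 9 recordings. Network-spike duration was collapsed by area under the curve.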

Assay [10] in a line: CCTE_Shafer_MEA_dev_per_network_spike_spike_number_mean: CCTE's Neural Network Formation Assay for Mean Number of Spikes in a Network Spike, Shafer Lab (AID 2284053).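 As to AC50: fitted as decrease in spikes per network spike relative to DMSO.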 The method, boiled down: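 Mean spike count within each network spike, taken in a 0.05 s window at its peak, was recorded on days 5, 7, 9 and 12 and integrated as trapezoidal area under the curve. Rat cortical cultures on MEA plates received continuous compound from day 0, refreshed at medium changes on DIV 5 and 9.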

Assay [11] can be described thus: CCTE_Shafer_MEA_dev_per_network_spike_spike_percent: CCTE's Neural Network Formation Assay for Percent of Spikes in a Network Spike, Shafer Lab (AID 2284054). The method, boiled down: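 Metric: fraction of spikes falling in a 0.05 s window at network-spike peaks. Recordings were made on days 5, 7, 9 and 12 and collapsed by trapezoidal AUC. Cultures were rat cortical neurons on MEA plates, dosed continuously from plating, re-dosed at media changes.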

The nature of assay [12]: CCTE_Shafer_MEA_dev_LDH: CCTE's Lactate Dehydrogenase Assay for Cytotoxicity in the Neural Network Formation Assay, Shafer Lab (AID 2284068; active = hit-call score of the fitted dose curve at least 0.9, where 1 is the maximum;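 also: exposure for twelve days from plating with re-dosing on DIV 5 and 9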). The method, boiled down:
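Primary rat cortical neurons were cultured on PEI-coated MEA plates and exposed from plating through day 12, with compound renewed at medium changes on DIV 5 and 9. LDH activity was read spectrophotometrically; loss of signal versus DMSO indicates reduced viability.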

Assay [13] is described as follows: CCTE_Shafer_MEA_acute_AB: CCTE's Alamar Blue Assay for Cytotoxicity in the Neural Acute Assay, Shafer Lab (AID 2284069; active = hit-call score of the fitted dose curve at least 0.9, where 1 is the maximum;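 also: active compounds lower the viability signal compared with DMSO wells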). The method, boiled down:
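Resazurin reduction (CellTiter Blue, 1:6 in fresh medium) read at ex 544/em 590 nm marks viability loss relative to DMSO. Cells: primary rat cortical neuron networks on microelectrode arrays, treated after baseline recording at 13 or 15 days in vitro.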
Background: The colour change of resazurin is a common sign of viable cells or microbes.

The nature of assay [14]: CCTE_Shafer_MEA_dev_AB: CCTE's Alamar Blue Assay for Cytotoxicity in the Neural Network Formation Assay, Shafer Lab (AID 2284083; active = hit-call score of the fitted dose curve at least 0.9, where 1 is the maximum;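 also: resazurin reduction fluorescence as viability of cultured neurons; twelve days of exposure from plating with re-dosing on DIV 5 and 9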). The method, boiled down:
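Resazurin fluorescence, relative to DMSO, gauges viability after twelve days of exposure that began at plating of rat cortical neurons (1.5 x 10^5 cells/well, 48-well MEA); treatment renewed with full medium exchange on DIV 5 and 9.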

Assay [15] can be described thus: CCTE_Shafer_MEA_acute_LDH: CCTE's Lactate Dehydrogenase Assay for Cytotoxicity in the Neural Acute Assay, Shafer Lab (AID 2284086; active = hit-call score of the fitted dose curve at least 0.9, where 1 is the maximum;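 also: active means LDH release rises above DMSO vehicle level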). The method, boiled down: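 Cytotoxicity readout: spectrophotometric LDH activity in supernatant of rat primary cortical neurons, post-plating day 13 or 15, sampled after 40 min compound exposure; signal gain relative to DMSO baseline.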

Assay [16] can be described thus: CCTE_Shafer_MEA_dev_mutual_information_norm: CCTE's Neural Network Formation Assay for Mutual Information Normalization, Shafer Lab (AID 2284091).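 As to AC50: mutual information between electrodes summarised as area under curve across four recording days; potency is for a decrease in mutual information relative to DMSO.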 The method, boiled down: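 Shared information across electrodes, tracked on days 5, 7, 9 and 12 of network development and collapsed as trapezoidal area under the curve. Rat cortical cultures were treated continuously from plating, with treatment renewed at feeds on DIV 5 and 9; DMSO baseline, negative-direction fit.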

Broadly, the AC50 is the midpoint of the concentration-response curve, whichever way the signal moves.

Each structure is given as a SMILES string. Values joined by “and” are separate entries in the source; they are usually repeats but may differ in a detail not shown here. Identical values can stand only once. Records with an inconclusive call do not appear. Some structures have more than one record in an assay (separate samples or runs), and their calls can disagree. Active and inactive are the calls of the source. The calls were made as follows, unless noted: active = hit-call score of the fitted dose curve at least 0.9, where 1 is the maximum; inactive = score below 0.9.

Sequence of Estrogen receptor (Homo sapiens) (P03372 whole entry, looked up): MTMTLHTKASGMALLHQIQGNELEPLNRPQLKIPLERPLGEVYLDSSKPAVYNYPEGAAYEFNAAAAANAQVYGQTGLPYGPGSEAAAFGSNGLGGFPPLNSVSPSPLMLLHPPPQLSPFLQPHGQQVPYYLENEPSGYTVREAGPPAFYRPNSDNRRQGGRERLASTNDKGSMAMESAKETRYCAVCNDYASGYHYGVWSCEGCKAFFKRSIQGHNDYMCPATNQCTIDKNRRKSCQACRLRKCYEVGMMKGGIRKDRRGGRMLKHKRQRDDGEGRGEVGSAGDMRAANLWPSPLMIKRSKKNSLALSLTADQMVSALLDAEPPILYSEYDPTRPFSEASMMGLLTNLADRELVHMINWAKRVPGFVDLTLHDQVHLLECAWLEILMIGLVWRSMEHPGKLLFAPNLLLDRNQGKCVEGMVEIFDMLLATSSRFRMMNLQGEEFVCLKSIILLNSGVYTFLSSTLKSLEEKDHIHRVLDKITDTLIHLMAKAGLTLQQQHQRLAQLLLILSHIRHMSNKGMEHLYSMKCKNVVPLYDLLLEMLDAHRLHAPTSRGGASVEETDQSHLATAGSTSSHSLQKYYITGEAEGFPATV

Consider `O=S(=O)(c1ccc(Cl)cc1)c1ccc(Cl)cc1`, for which the result in assay [1] was inactive.
For `CC(C)(C)c1cc(O)ccc1O`, the AC50 in [2] was 6.05 µM (active); in assay [1] it was 30.7 µM (active); in assay [4], 6.04 µM (active); in [8] it was 10 µM (active); in assay [9] it was 9.62 µM (active); in [10] it was 5.63 µM (active). The half-maximal activity concentration (AC50) in assay [11] is 5.23 µM (active); in [12], 15 µM (active); in [14], 15.2 µM (active); in assay [16] it was 2.1 µM (active). Also, the compound was called inactive in [3], in [5], in assay [6], in assay [7], in [13] and in [15].
`Cc1ccc(N)cc1Cl`: the outcome in assay [1] was inactive.
Take `COP(=O)(OC)O/C(=C\Cl)c1cc(Cl)c(Cl)cc1Cl`: the AC50 is 78.5 µM (active) and 51.5 µM (active) in assay [2]; 79.3 µM (active) and 51.5 µM (active) in [4]; 86.9 µM (active) and 12.5 µM (active) in assay [8]; 84.2 µM (active) in assay [9]; 50 µM (active) and 51.5 µM (active) in [12]; 50 µM (active) in assay [14]. For the same compound, the outcome in [1], in assay [3], in [5], in [6], in assay [7] and in assay [9] was inactive. In addition, the call in assay [10], in assay [11], in [14] and in assay [16] was inactive.
Take `COc1ccc(C=O)cc1`: the result in [1] was inactive.
On to `CC(=O)[O][Hg][c]1ccccc1`, for which the AC50 is 0.0146 µM (active) in [2]; 0.0117 µM (active) in assay [3]; 0.0108 µM (active) in assay [4]; 0.00963 µM (active) in assay [5]; 0.00958 µM (active) in [6]; 0.0255 µM (active) in assay [7]. Besides, the AC50 is 0.0145 µM (active) in [8]; 0.0121 µM (active) in assay [9]; 0.0238 µM (active) in assay [10]; 0.0173 µM (active) in assay [11]; 0.0183 µM (active) in [12]; 20 µM (active) in assay [13]. Also, the AC50 in [14] is 0.022 µM (active); in assay [16], 0.0082 µM (active). Also, the outcome in assay [1] and in assay [15] was inactive.
Consider `CC1(C)CCC(Cc2ccc(Cl)cc2)C1(O)Cn1cncn1` (stereo unspecified), for which the result in assay [1] was inactive.
The same measure, in the same setting: then `O=C(Cc1ccccc1)c1ccccc1`, with “inactive”; and `[O-][Cl+2]([O-])O`, with “inactive”.
Regarding `CC(=O)OC(c1ccccc1)C(Cl)(Cl)Cl` (stereo unspecified), the compound was called inactive in [15].
Same read-out and setting: the result for `O=C(O)C(Cl)(Cl)Cl` reads “inactive”.

(Values after PubChem BioAssay (EPA / NIEHS).)
